# From PubChem BioAssay
# TRHR agonist-1: TRH receptor (human) agonism. P34981. TRHR cells, calcium flux fluo-8, FDSS agonist mode. activation, % at 2 µM. actives 0.18% (n = 360,000). AID 493084; in the data active = activation above about 30%; also: 0% is about no effect
# Target sequence (P34981 whole entry, looked up): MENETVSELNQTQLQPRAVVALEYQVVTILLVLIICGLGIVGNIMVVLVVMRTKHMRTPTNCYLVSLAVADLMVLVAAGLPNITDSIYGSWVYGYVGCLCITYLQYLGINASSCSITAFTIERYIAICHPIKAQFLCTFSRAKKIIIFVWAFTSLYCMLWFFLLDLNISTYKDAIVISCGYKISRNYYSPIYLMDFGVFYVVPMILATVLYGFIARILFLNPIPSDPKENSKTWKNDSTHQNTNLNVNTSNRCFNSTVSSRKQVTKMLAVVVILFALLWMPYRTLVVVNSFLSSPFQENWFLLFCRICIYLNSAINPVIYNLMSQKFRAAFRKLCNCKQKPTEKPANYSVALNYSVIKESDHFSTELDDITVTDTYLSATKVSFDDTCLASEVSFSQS
#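 TRHR-expressing cells loaded with fluo-8 calcium dye; 23 nL library compound pin-transferred, kinetic FDSS fluorescence (Ex 480/Em 530) recorded about 180 s for agonist-induced calcium release, before a 10 nM TRH EC20 addition for potentiator mode.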
# TRHR enhancer-1: allosteric enhancers of human TRH receptor | enhancement, % at 2 µM | actives 0.66% (n = 360,000) | P34981 | TRHR cells, fluo-8 calcium fluorescence, EC20 TRH enhancement; in the data active = enhancement above about 30%; also: 0% is about no effect
#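 TRHR-expressing cells loaded with fluo-8 calcium dye were read kinetically (ex 480/em 530) during compound addition, then stimulated with an EC20 of TRH (10 nM final). Enhancement of the Gq-mediated intracellular calcium response was scored.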
# TRPML1 agonist: human mucolipin-1 channel agonism; Q9GZU1; TRPML1-expressing cells, Ca2+ dye fluorescence, FDSS; activation, % (concentration not given with the values); AID 624414; actives 0.12% (n = 410,000); in the data active = activation above about 50%; inconclusive = mostly about 30% to 49%; also: 0% is about no effect
#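 TRPML1-DL cells, Tet-induced overnight (~16 h, 37 degrees C), loaded 45-90 min at room temperature with Ca8 no-wash calcium dye plus quencher. FDSS fluorescence: 10 s baseline, compound pin-transfer, 110 s agonist read, then EC80 54-4 (4uM final) and 110 s antagonist read.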
# TRPML1 inh: inhibitors of human TRPML1 channel; Q9GZU1; AID 624415; TRPML1-inducible cells, Ca2+ dye fluorescence, FDSS; active compounds read low; inhibition of EC80 agonist-evoked calcium signal; actives 0.02% (n = 390,000); activity change, negative = inhibition, % (concentration not given with the values); in the data active = activity change below about -50%; inconclusive = between about -30% and that limit;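 also: stimulus is agonist 54-4 at its EC80 concentration; % is scaled to controls: 0 for no effect and ±100 for the full control effect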
#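 Calcium fluorescence in TRPML1-DL cells induced overnight with Tet: a 110 s read after compound pin addition, then a 110 s antagonist read after challenge with 54-4 at 4 uM final (EC80).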
# PTHR1 agonist: activates the human parathyroid hormone receptor PTHR1. actives 0.075% (n = 410,000). Q03431. Potency, µM (doses to about 115 µM), for the others: at the highest dose activation, hits mostly activators. AID 743266. HEK293 GP2 PTHR1 cells, GloSensor cAMP luminescence, 1 h; also: potency is read from the fitted curve at half-maximal effect; nearly all actives have a fitted effect of over 55% in size
#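 HEK-293-derived GP2 cells expressing PTHR1 and a GloSensor cAMP reporter, 3,000/well, plated overnight, given luciferin plus IBMX (each 0.5 mM as added) for 1 h at 37 °C, then compound for 1 h at 37 °C. Luminescence was read after 15 min at room temperature.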
# GLP1R cytotox: cytotoxicity in counter-screen for GLP-1R inverse agonists; actives 0.13% (n = 410,000); Potency, µM (series often up to 38.3 µM), without a hit: at the highest dose activity change, negative = inhibition, hits mostly inhibitors; HEK293 cAMP-luciferase reporter cells, luminescence, 24 h; AID 624418;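 also: loss of luciferase light is scored as toxicity; potency is read from the fitted curve at half-maximal effect; % is scaled to controls: 0 for no effect and ±100 for the full control effect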
#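 Cells in DMEM/10% Nu serum/1% pen-strep, 1536-well format. Pre-incubated 12 h, dosed with 23 nL compound, incubated a further 24 h. Luciferase detection, 12 min at room temp, luminescence.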
# TRHR enhancer-2: confirmation of human TRH receptor allosteric enhancers; shares compounds with TRHR enhancer-1; TRH receptor cell assay, enhancer confirmation qHTS; activity change, negative = inhibition, % at 46.1 µM; 970 tested, under 10 active;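 also: compound effect scored on response to added TRH at EC20 of 10 nM; 0% is about no effect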
# TRHR agonist-2: human TRH receptor agonism confirmation. shares compounds with TRHR enhancer-1. Potency, µM (highest dose often 46.1 µM), for the others: at the highest dose activation, usual class: activators. actives 8% (n = 970). TRHR-expressing cells, agonist activation read-out; also: potency is read from the fitted curve at half-maximal effect; 0% is about no effect; nearly all actives have a fitted effect of over 75% in size
# * = called active by the depositor; i = inactive; ? = inconclusive; · = no result shown; [ ] = another dose, or the depositor's remark. Rows were chosen to be rich in hits. Some 0.93% of all compounds tested hit in one or more screens of this group. Unless noted, calls follow the shape of the dose curve; as a rule, active = well fitted curve in the direction sought with a large enough effect; inconclusive = small, poorly fitted or top-dose-only effect, or another doubt; inactive = no such curve, though single readings can be large; an effect the other way counts as inactive or inconclusive.
SMILES,TRHR agonist-1,TRHR enhancer-1,TRPML1 agonist,TRPML1 inh,PTHR1 agonist,GLP1R cytotox,TRHR enhancer-2,TRHR agonist-2
C=C1C=C(C(F)F)n2ncc(C(=O)Nc3ccc(Br)cc3C(F)(F)F)c2N1,·,·,-1,·,·,·,·,·
COc1cc(C(=O)Nc2cccc(-c3cn4cccnc4n3)c2)cc(OC)c1OC,0,63*,-1,5,4%,-12%,10,0%
CN1CCN(CCc2nc3cc(NC(=O)c4ccco4)ccc3n2C)CC1,0,1,0,23,-24%,-20%,·,·
O=C(Nc1ccccn1)N1CCOCC1,0,48*,0,-4,i,1%,-2,-1%
CCc1ccc(NC(=O)C[n+]2cc(-c3ccc(C)cc3)n3c2CCC3)cc1,0,42*,5,15,i,-12%,-1,-1%
Cc1cc(=O)oc2c(CN3CCCC3)c(O)c(Cl)cc12,-2,59*,0,-16,i,102%,-12,3%
COc1cc2nc(N3CCCN(C)CC3)nc(NC3CCNCC3)c2cc1OC,·,·,0,·,·,·,·,·
Cn1c(C(=O)NN)cc2cc(Oc3ccccc3)ccc21,0,-1,-1,8,i,2%,·,·
C[C@@H]1C(=O)N(S(=O)(=O)c2ccccc2[N+](=O)[O-])[C@H]1c1ccc(-c2ccccc2)cc1,·,·,1,52,·,·,·,·
c1ccc(-n2cccc2CNC2CCCCC2)cc1,0,48*,0,-6,29%,?,-5,9%
CNC(=O)C(=O)Nc1c(C)cc(C)cc1C,-1,41*,-1,13,i,-1%,1,6%
O=C(Cn1cc(CNC(=O)c2ccccc2)nn1)Nc1cc(C(F)(F)F)ccc1Cl,-3,2,·,·,·,·,·,·
Cn1c2ccsc2c2cnn(Cc3ccccc3F)c(=O)c21,-2,-3,·,·,·,·,·,·
COc1ccc(CNC(=O)CN(C(=O)CCC(=O)Nc2ccccn2)c2cccc(C)c2)cc1,0,44*,-1,-6,i,9%,7,6%
COc1ccc(CCNC(=O)CSc2nc(C)nc3c2c(=O)n(C)c(=O)n3C)cc1OC,0,45*,-1,21,-9%,1%,-3,1%
O=C(Nc1ccccc1)C(=O)c1c[nH]c2ccccc12,1,50*,0,-6,i,13%,-5,-1%
COc1ccc(-c2csc(Nc3ccccc3)[n+]2Cc2ccccc2)cc1,0,23,-1,14,-31%,-13%,·,·
COc1cccc(NC(=O)c2cccc(N3C(=O)C4CCC(C)CC4C3=O)c2)c1 (centres undefined),0,5,0,26,-28%,3%,·,·
COCCNC(=O)C(c1ccc(OC)cc1)N(C(=O)Cn1nnc2ccccc21)c1cccnc1 (centres undefined),0,42*,1,-6,i,-22%,-5,0%
Cn1nnnc1SCc1cccc(CSc2nnnn2C)n1,1,-3,0,1,i,6%,·,·
CC(C)=CC(=O)Oc1ccc(C(=O)N(C)c2ccccc2I)cc1,·,·,1,1,·,·,·,·
Cc1nc(C#N)nc(Oc2ccccc2)c1Cl,·,·,-1,·,·,·,·,·
COc1ccc(SCC(CC(C)C)N2CCN(C)CCC2=O)cc1 (centres undefined),·,·,1,-18,·,·,·,·
N#C/C(=C\c1ccc(N2CCOCC2)o1)C(=O)NCCc1ccccc1,58*,7,?,-18,i,31%,3,18µM*
O=c1[nH]c(-c2ccc(O)cc2)nc2scc(-c3cccs3)c12,1,47*,·,·,i,3%,4,1%
SMILES,TRHR agonist-1,TRHR enhancer-1,TRPML1 agonist,TRPML1 inh,PTHR1 agonist,GLP1R cytotox,TRHR enhancer-2,TRHR agonist-2
CC1(C)OC(=O)C2(Cc3c(F)cccc3N3CCCC32)C(=O)O1 (centres undefined),0,0,2,-4,·,·,·,·
COc1ccc(NC(=O)C(OC(=O)CNC(=O)c2ccccc2)c2ccccc2)c(C)c1 (centres undefined),0,0,·,·,·,·,·,·
COc1ccccc1/C=N/OCc1cc(C(C)=O)ccc1OC,0,56*,1,2,-3%,4%,-5,3%
Cc1ccc(S(=O)(=O)c2cnc(-c3ccccc3)[nH]c2=O)cc1,·,·,0,·,·,·,·,·
Cc1ccc2c(C(=O)CNc3nc(C)c(C)s3)c(C)[nH]c2c1,·,·,-1,·,·,·,·,·
O=C(CCN1C(=O)C2CCCCC2C1=O)N1CCN(S(=O)(=O)c2ccccc2)CC1 (centres undefined),0,41*,1,-20,i,-3%,4,-1%
COc1cccc(C(=O)O/N=C(\N)c2ccccn2)c1OC,0,2,1,-9,-41%,10%,·,·
CC(=O)OCC(NC(=O)C(COCc1ccccc1)NC(=O)OC(C)(C)C)C1OC(n2ccc(=O)[nH]c2=O)C(OC(C)=O)C1OC(C)=O (centres undefined),·,·,0,-9,·,·,·,·
CS(=O)(=O)c1ccccc1NC(=O)COc1ccccc1C(=O)Nc1ccccc1,·,·,-1,·,·,·,·,·
O=[N+]([O-])c1cccc(N=Cc2sc3ccccc3c2O)c1,1,43*,·,·,·,·,-3,0%
COC(=O)c1ccccc1NC(=O)CCCn1nc([N+](=O)[O-])c(Br)c1C,28,0,1,-9,-20%,12%,-7,2%
O=Cc1cc2c3c(c1)CCCN3CCC2,·,·,0,·,·,·,·,·
CC(=O)Nc1sc(N/N=C\c2ccc(O)cc2)nc1-c1cccs1,0,-3,0,18,-6%,-13%,·,·
